Hits are enriched below; roughly 1.6% of the tested compounds scored in any of these assays.
KCNQ2 inh: inhibitors of rat KCNQ2 potassium channel. O88943. CHO-K1 KCNQ2, FluxOR thallium flux, 20 min; hits give low values. B-score at 10 µM. 1.1% of 310,000 active;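 active = fluorescence ratio B-score at most minus 3 library SDs, with starting brightness B-score within 2 library SDs, cut at about -5.5 in these data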
Target sequence (O88943 whole entry, looked up): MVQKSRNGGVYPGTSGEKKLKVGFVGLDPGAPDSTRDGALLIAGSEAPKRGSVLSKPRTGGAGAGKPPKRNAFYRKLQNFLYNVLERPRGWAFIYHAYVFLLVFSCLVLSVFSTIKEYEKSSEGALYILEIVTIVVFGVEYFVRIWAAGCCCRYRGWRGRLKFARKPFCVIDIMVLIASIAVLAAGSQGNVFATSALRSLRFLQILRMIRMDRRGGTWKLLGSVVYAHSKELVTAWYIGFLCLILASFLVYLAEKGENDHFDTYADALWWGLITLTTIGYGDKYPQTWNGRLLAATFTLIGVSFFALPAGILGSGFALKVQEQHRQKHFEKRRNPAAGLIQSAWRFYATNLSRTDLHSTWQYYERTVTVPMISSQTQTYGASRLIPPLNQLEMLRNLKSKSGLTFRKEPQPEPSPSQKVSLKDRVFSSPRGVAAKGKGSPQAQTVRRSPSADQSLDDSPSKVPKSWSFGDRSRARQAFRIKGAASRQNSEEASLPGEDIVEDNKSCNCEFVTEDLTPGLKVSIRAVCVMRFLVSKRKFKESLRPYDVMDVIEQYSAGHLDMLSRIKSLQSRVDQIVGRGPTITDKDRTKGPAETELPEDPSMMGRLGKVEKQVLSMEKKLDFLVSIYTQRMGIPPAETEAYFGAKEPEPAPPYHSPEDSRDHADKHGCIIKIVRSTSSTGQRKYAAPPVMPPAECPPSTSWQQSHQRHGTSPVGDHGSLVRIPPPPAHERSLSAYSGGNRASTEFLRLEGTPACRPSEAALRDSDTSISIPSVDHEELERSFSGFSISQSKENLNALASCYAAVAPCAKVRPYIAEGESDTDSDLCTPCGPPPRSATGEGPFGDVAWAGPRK
KCNQ2 enhance: potentiators of rat KCNQ2 potassium channel; O88943; CHO-K1 KCNQ2, FluxOR thallium flux fluorescence; hits give high values; B-score at 10 µM; 0.54% of 310,000 active;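 active = fluorescence ratio B-score at least 3 SD of library B-scores, with initial fluorescence B-score within 3 of them, cut at about 5.3 in these data; same plate scores as AID 2156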;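 also: B-score of peak minus minimum over baseline fluorescence ratio after K+ and Tl+ stimulus; positive B-score means potentiation of KCNQ2 with more thallium influx and brighter signal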
The depositor's hits bear a star; i = inactive; nt = no result shown.

SMILES	KCNQ2 inh	KCNQ2 enhance
Cc1nc(N2CCN(c3ccccn3)CC2)c2c(C)c(C(=O)Nc3c(F)cc(F)cc3Br)sc2n1	i	nt
Cc1ccc(NC(=O)/C=C\C(=O)O)c([N+](=O)[O-])c1	i	nt
O=C(CSc1ccccc1)N1CCN(c2ccc(F)cc2)CC1	i	nt
Cc1ccc(C)c(NC(=O)c2ccc(S(=O)(=O)N(C)CC3CCCO3)cc2)c1 (centres undefined)	i	0.39
COc1cccc(C2C=C(c3ccc(Br)s3)Nc3ncnn32)c1OC (centres undefined)	-6.6*	-6.6
CCOC(=O)C1CCN(C(=O)Cn2nc(C)n3c(cc4cc(F)ccc43)c2=O)CC1	i	4.7
CCC1(C)Cc2ccccc2-c2[nH]c(=S)[nH]c(=O)c21 (centres undefined)	i	1.2
Cc1cccc(C)c1NC(=O)COC(=O)c1cc[n+]([O-])cc1	i	0.26
COc1cc2[nH]c(=O)n(CCCCCC(=O)N3CCN(c4ccccc4)CC3)c(=O)c2cc1OC	-8.3*	-8.3
CCCC/C=C/[C@H](c1ccccc1)[C@H](CO)Cc1cccnc1	-5.7*	-5.7
CC(C)Cc1nc(SCC(=O)N2CCOCC2)c2c(=O)n(C)c(=O)n(C)c2n1	i	3.2
O=C(NN1C(=O)C2C3C=CC(C3)C2C1=O)c1ccncc1 (centres undefined)	i	0.29
N#CCCN/N=C(/Cc1nc2ccccc2[nH]1)c1ccc(Cl)cc1	-10*	-10
OC(CNCC1CCCO1)Cn1c2ccc(Cl)cc2c2cc(Cl)ccc21 (centres undefined)	-7.6*	-7.6
N#CC(c1cccc(C(F)(F)F)c1)(c1ncc(C(F)(F)F)cc1Cl)N1CCOCC1 (centres undefined)	i	nt
Cc1ccc(NCc2nnc(SCC(=O)c3ccccc3)n2Cc2ccco2)c(C)c1	-7.8*	-7.8
CN(CCOc1ccc(Br)cc1)C(=O)CNC(=O)c1ccc2ccccc2c1	-6.5*	-6.5
C=C(C)c1cccc(C(C)(C)NC(=O)Nc2ccccc2OCC)c1	i	8.7*
Cc1ccc(N(Cc2ccco2)C(=O)c2ccc(N3CCCCC3)c([N+](=O)[O-])c2)cc1	-7.1*	-7.1
Cc1ccc(S(=O)(=O)NCC(=O)N(c2ccccc2)C(C(=O)NCc2ccccc2)c2ccco2)cc1 (centres undefined)	-6.9*	-6.9
CC(NC(=O)CCCCCCN1C(=O)c2ccccc2C1=O)c1ccc2c(c1)CCCC2 (centres undefined)	i	5.3*
Cc1ccc(NC(=O)[C@H](Cc2ccccc2)NC(=O)[C@@H]2Cc3ccccc3CN2)c(C)c1	i	nt
CCC/C=C(\CCC)C(NC(=O)c1ccc(C(=O)OC)cc1)c1ccc(C(=O)OC)cc1 (centres undefined)	-7.2*	-7.2
COc1ccc(/C=C2\C(=O)c3ccccc3OC2c2ccccc2)cc1 (centres undefined)	i	nt
CC(C)Oc1cccc(C(=O)C2CCCN(Cc3ccc(Oc4ncccn4)cc3)C2)c1 (centres undefined)	-7.8*	-7.8
SMILES	KCNQ2 inh	KCNQ2 enhance
Cc1noc(C)c1CSc1ncnc2sc3c(c12)CCCCC3	i	5.5*
COc1ccccc1CNCc1cc(OC)c(OC)cc1OC	i	0.12
CCCCNC(=S)N(CCN(C)C)Cc1cc2cc3c(cc2[nH]c1=O)OCCO3	i	0.02
O=C(C/C=N/OCc1c(Cl)cccc1Cl)c1ccc(Cl)cc1	-7.4*	-7.4
O=C(O)CCC(=O)NNc1nc(-c2ccccc2)c2cc(Cl)ccc2n1	i	nt
Cc1cc(C)c(S(=O)(=O)/N=C2\C=C(NS(=O)(=O)c3ccccc3)C(=O)c3ccccc32)c(C)c1	-5.7*	-5.7
O=C(COC(=O)c1ccccc1C(=O)c1ccc(Cl)cc1)NCCc1ccccc1	i	nt
COc1ccc(NC(=O)NNC(=O)C(C)Oc2ccc3ccccc3c2)cc1 (centres undefined)	i	nt
OC(CNCc1cccc(Br)c1)c1ccccc1 (centres undefined)	i	0.38
COc1ccccc1OCC(=O)N(Cc1nc(-c2ccccc2)no1)C(C)C	i	0.76
c1ccc(-c2noc(CC3CCCCC3)n2)nc1	i	nt
Cc1ccc(C(=O)Nn2cnnc2)cc1	i	0.64
O=C(CSc1nnc(-c2ccc3c(c2)OCO3)o1)Nc1ncc(C(F)(F)F)cc1Cl	i	1.6
CC1=C(C(=O)OCC2CCCO2)C(c2ccccc2)C2=C(CC(C)(C)CC2=O)N1 (centres undefined)	i	1.5
COc1ccc(/C=C/C(=O)c2cc3c(cc2N)OCO3)cc1	i	0.02
O=C(NCC1CCCO1)c1ccc(COc2ccccc2Br)cc1 (centres undefined)	i	5.3*
CCS(=O)(=O)N1Cc2ccccc2CC1C(=O)NCC12CC3CC(CC(C3)C1)C2 (centres undefined)	-7.1*	-7.1
Cc1ccc(S(=O)(=O)NC(=S)NC2CCCCC2)cc1	i	4.1
O=c1[nH]c(C2CCCN(S(=O)(=O)Cc3ccccc3)C2)nc2c1nnn2Cc1cccc(Cl)c1 (centres undefined)	i	0.41
CCN1C(=O)[C@H]2[C@@H](c3ccc(Cl)cc3)N3C(=O)CN(CC4CC4)C(=O)[C@@]3(Cc3ccccc3)[C@H]2C1=O	i	0.27
Cc1cccc(NC(=O)COC(=O)c2ccccn2)c1	i	1.2
CC(C)CC1(C(=O)NCCc2c[nH]c3ccccc23)C=CCN1C(=O)c1ccccc1 (centres undefined)	-6.4*	-6.4
CN1CCN(C(=O)/C(=C\c2ccccc2)c2ccccc2)CC1	i	1.4
Cc1ccc(C(c2nnnn2CCc2ccccc2)N2CCSCC2)cc1 (centres undefined)	i	0.78
Cc1ccc(NS(=O)(=O)c2ccccc2Cl)c2c1CC(C)(C)O2	-6*	-6
SMILES	KCNQ2 inh	KCNQ2 enhance
CCOC(=O)N1CCC(NC(=O)CSCc2cnn(-c3ccccc3)c2-n2cccc2)CC1	i	0.04
CN(C)C(CNC(=O)c1cnc(Cl)c(Cl)c1)c1ccccc1 (centres undefined)	i	0.03
Cc1noc(C)c1CSc1nc2ccccc2c(=O)n1-c1ccccc1	-7.1*	-7.1
O=C(COC(=O)CCc1c[nH]c2ccccc12)NCc1ccccc1	i	nt
CCOc1ccc(C(=O)Nc2cc(C)on2)cc1OCC	i	0.02
CN1c2ccccc2C(=O)NC1c1ccc([N+](=O)[O-])s1 (centres undefined)	i	1.1
COC(=O)[C@H](Cc1ccccc1)NC(=O)NCCC1=CCCCC1	i	nt
Cc1onc(-c2ccccc2Cl)c1C(=O)NCC(=O)O	i	0.01
O=C(NCc1nnc(SCC(=O)N2CCCC2)o1)c1cccc(C(F)(F)F)c1	i	nt
Cc1ccc(-c2ccc(C(=O)Nc3ccccc3)o2)c2ccccc12	-5.7*	-5.7
O=C(O)C(O)(c1ccccc1)C(O)c1ccccc1 (centres undefined)	i	2.1
c1ccc(Oc2cccc(OCCCCSc3ncccn3)c2)cc1	-6.2*	-6.2
O=C(CSc1nc(N2CCCCC2)nc(N2CCCCC2)n1)N1CCc2ccccc21	i	14*
CCN(Cc1ccccc1)C(c1ccncc1)c1nnnn1C(C)(C)C (centres undefined)	i	nt
NNC(=O)C1SCCN1S(=O)(=O)c1ccc(Cl)cc1 (centres undefined)	i	nt
CCOC(=O)C(NC(=O)c1ccccc1Cl)(Nc1ccc(C(F)(F)F)cc1)C(F)(F)F (centres undefined)	i	nt
CN(C(=O)CSc1ncnc2scc(-c3ccccc3)c12)C1CCS(=O)(=O)C1 (centres undefined)	i	0.37
CCc1ccc(-c2nc(CN3CCC(C(=O)NCc4ccccc4OC)CC3)c(C)o2)cc1	i	nt
O=C(N/N=C/c1ccco1)C1CC1	i	1.2
COc1cccc(OCCCCSc2ncccn2)c1	i	nt
COc1cccc(NC(=O)c2cc(-c3ccc(OC)cc3OC)nc3ccccc23)c1	-6.4*	-6.4
